# Rows were chosen to be rich in hits. Some 5.7% of all compounds tested hit in one or more screens of this group.
# JMJD2A Tudor inh – inhibitors of human JMJD2A Tudor domain; O75164; AlphaScreen JMJD2A-Tudor / H3K4me3 peptide binding; Potency, µM (highest dose often 114 µM), most hits filed as inhibitors; 4.4% of 390,000 active; AID 504339; note: nearly all actives have a fitted effect of over 50% in size
# L3MBTL1 block – inhibitors of human L3MBTL1; 0.66% of 230,000 active; Q9Y468; Potency, µM (titrated, usually from 57.1 µM), most hits filed as inhibitors; AlphaScreen L3MBTL1–H3K9me1 peptide binding; note: nearly all actives have a fitted effect of over 60% in size
# Target sequence (Q9Y468 whole entry, looked up): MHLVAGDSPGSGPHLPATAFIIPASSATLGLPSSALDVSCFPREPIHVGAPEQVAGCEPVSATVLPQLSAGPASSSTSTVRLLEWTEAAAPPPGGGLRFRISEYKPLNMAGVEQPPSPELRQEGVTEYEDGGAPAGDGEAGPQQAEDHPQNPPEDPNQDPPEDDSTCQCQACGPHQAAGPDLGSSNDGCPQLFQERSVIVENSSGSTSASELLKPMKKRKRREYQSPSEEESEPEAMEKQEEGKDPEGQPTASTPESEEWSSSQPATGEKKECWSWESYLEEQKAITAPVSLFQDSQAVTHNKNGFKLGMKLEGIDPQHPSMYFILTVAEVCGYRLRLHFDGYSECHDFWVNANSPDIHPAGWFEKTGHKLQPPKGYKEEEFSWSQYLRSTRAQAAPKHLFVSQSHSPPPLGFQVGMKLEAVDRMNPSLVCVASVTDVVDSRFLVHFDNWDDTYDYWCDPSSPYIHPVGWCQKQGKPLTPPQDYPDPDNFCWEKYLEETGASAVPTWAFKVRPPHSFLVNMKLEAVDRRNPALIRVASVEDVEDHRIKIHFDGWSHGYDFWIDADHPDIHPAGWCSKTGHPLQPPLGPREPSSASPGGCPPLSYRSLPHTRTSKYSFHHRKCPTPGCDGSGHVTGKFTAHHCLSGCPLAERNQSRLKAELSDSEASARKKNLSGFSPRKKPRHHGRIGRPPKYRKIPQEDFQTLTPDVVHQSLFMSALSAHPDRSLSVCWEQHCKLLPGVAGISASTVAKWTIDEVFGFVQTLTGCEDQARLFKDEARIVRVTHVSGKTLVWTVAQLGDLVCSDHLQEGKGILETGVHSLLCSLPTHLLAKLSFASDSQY
#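 L3MBTL1 (50 nM) pre-complexed 30 min with biotinylated H3(1-15)K9me1 peptide (75 nM), then compounds added for 30 min at room temperature; AlphaScreen streptavidin donor/nickel chelate acceptor beads (10 ug/mL final) read after 30 min dark incubation.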
# PI5P4K alpha inh – inhibitors of human PI5P4K alpha; 1.2% of 330,000 active; max response, %; P48426; PI5P4Kalpha enzyme, ADP-Glo luminescence, 60 min; active compounds read low; active = max response of -50% or lower; inconclusive = between -30% and -50%; inactive = -30% or higher; note: value at the top dose of about 77 µM
#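 Compounds were pin-transferred onto PI5P4Kalpha and substrate in HEPES pH 7.4 buffer with EGTA, CHAPS and 5% DMSO. ATP (5 microM final) started the reaction, which ran 60 minutes at room temperature before ADP-Glo detection.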
# BAZ2B inh – BAZ2B (human) inhibition; Potency, µM (titrated, usually from 114 µM), actives largely listed as inhibitors; Q9UIF8; AID 504333; 4.4% of 360,000 active; AlphaScreen BAZ2B-H3K14Ac peptide displacement; note: nearly all actives have a fitted effect of over 60% in size
#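 Complex of BAZ2B and biotin-H3K14Ac (50 nM apiece) forms over 30 min at RT, then faces library compounds up to 110 uM for another 30 min; AlphaScreen beads added, 20 min dark incubation, luminescence read.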
# HP1b chromo inh – inhibitors of HP1-beta chromodomain binding to methylated histone tails; 0.56% of 390,000 active; P83916; AlphaScreen HP1-beta / biotin-H3K9me3 peptide binding; Potency, µM (doses to about 114 µM), actives largely listed as inhibitors; note: nearly all actives have a fitted effect of over 70% in size
#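 Compound inhibition of the preformed complex between 50 nM HP1-beta and 50 nM biotinylated H3K9me3 peptide was read by AlphaScreen. Buffer was PBS pH 7.4 with 0.01% Tween-20. Incubations ran 30 min at room temperature, with 10 ug/mL donor/acceptor beads.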
# JMJD2E inh-1 – blocks human JMJD2E demethylase activity. 1.6% of 230,000 active. Potency, µM (highest dose often 57.1 µM), most hits filed as inhibitors. B2RXH2. AID 2147. JMJD2E catalytic domain, FDH-coupled NADH fluorescence; active = well fitted inhibition curve with a large enough effect, not every such curve was filed as active; inconclusive = small, poorly fitted or top-dose-only effect, or another doubt; inactive = no such curve, though single readings can be large or run the other way; note: nearly all actives have a fitted effect of over 50% in size
# JMJD2E inh-2 – confirmation of inhibitors of human JMJD2E demethylase. shares compounds with JMJD2A Tudor inh. 93% of 140 active. Potency, µM (highest dose often 56.8 µM), usual class: inhibitors. AID 2677. Recombinant JMJD2E, FDH-coupled NADH fluorescence (FDH is formaldehyde dehydrogenase)
# FDH inh – blocks Pseudomonas putida formaldehyde dehydrogenase, flagging JMJD2E artifacts | shares compounds with JMJD2A Tudor inh | FDH enzyme assay, NADH fluorescence kinetic | Potency, µM (series often up to 56.7 µM), actives largely listed as inhibitors | 10% of 140 active
# G9a confirm – confirmation of human histone methyltransferase G9a inhibitors | 89% of 370 active | shares compounds with JMJD2A Tudor inh | AID 588344 | G9a H3K9 monomethylation, AlphaScreen, 2 h | Potency, µM, most hits filed as inhibitors; note: nearly all actives have a fitted effect of over 65% in size
# RGS4 confirm – confirmation of human RGS4 inhibitors. 80% of 25 active. Potency, µM, actives largely listed as inhibitors. shares compounds with JMJD2A Tudor inh. RGS4 GAP activity, Transcreener GDP fluorescence polarization
# ADP-Glo interf – counter-screen for PI5P4K inhibitors: ADP-Glo detection interference, no enzyme; shares compounds with PI5P4K alpha inh; ADP-Glo detection counter-screen, luciferase luminescence, no enzyme; Potency, µM (titrated, usually from 76.9 µM), usual class: inhibitors; 1,100 tested, under 10 active
# A number is an active result; . = inactive; ? = inconclusive; / = not tested or not shown; ! = not active in a repeat; [ ] = remark or other dose. Unless noted, calls come from the whole dose curve; as a rule, active = well fitted curve in the direction sought with a large enough effect; inconclusive = small, poorly fitted or top-dose-only effect, or another doubt; inactive = no such curve, though single readings can be large; an effect the other way counts as inactive or inconclusive.
SMILES,JMJD2A Tudor inh,L3MBTL1 block,PI5P4K alpha inh,BAZ2B inh,HP1b chromo inh,JMJD2E inh-1,G9a confirm,others
CCn1c2ccccc2c2cc(NC(=O)N3CCOCC3)ccc21,.,/,.,?,.,?,10,
COC(=O)c1ccc(NC(=O)CN(CCc2ccccc2)S(=O)(=O)c2ccc(OC)cc2)cc1,.,/,/,.,.,/,/,
COc1ccc(-c2cn3c(n2)sc2cc(C(=O)NCc4cccs4)ccc23)cc1,.,/,/,.,.,/,/,
Cn1cc(S(=O)(=O)c2cccc(Cl)c2)c(=O)c2cc(F)c(N3CCN(c4ccc(F)cc4)CC3)cc21,.,/,/,.,.,/,/,
Cc1oc(-c2ccccc2)cc1C(=O)Nc1ccc(N(C)C)cc1,50µM,?,.,20µM,?,.,1.8,
CCN(CC)c1ccc(NC(=O)COC(=O)c2cccs2)cc1,?,/,/,45µM,.,.,2.2,
O=C(c1cccnc1)N1CCN(Cc2ccc3c(c2)OCO3)CC1,6.3µM,/,.,50µM,?,?,7.1,
O=C(NCC1CCN(Cc2ccccc2Cl)CC1)c1cc2ccc3cccnc3c2[nH]1,.,/,/,.,.,/,/,
Fc1ccc(COc2ccccc2CNCc2ccncc2)cc1,.,.,.,.,.,.,/,
Cc1ccc(NC(=O)C(=O)NCC(c2ccc3c(c2)OCO3)N2CCOCC2)c(C)c1 (centres undefined),.,/,/,.,.,/,/,
COc1ccc(C2CC(c3ccccc3)Oc3ccc(C(C)(C)C)cc32)cc1 (centres undefined),.,/,/,/,.,/,/,
CCOC(=O)C1CCCN(C(=O)c2cc(-c3ccco3)nc3ccccc23)C1 (centres undefined),14µM,3.5µM,-85,/,40µM,/,/,RGS4 confirm=27;ADP-Glo interf=.
O=C(Nc1ccccc1F)c1nc(SCc2ccc(F)cc2)ncc1Cl,.,/,/,.,.,/,/,
Cc1c(Cl)cccc1-n1ncc(C(=O)Nc2ccc(Br)cc2F)c1C1CCNCC1,.,/,/,.,.,/,/,
COc1ccc(Cn2cc(C(=O)c3ccc(OC)cc3)c(=O)c3cc4c(cc32)OCCO4)cc1,.,/,/,.,.,/,/,
CCOC(=O)C1=C(CC)Nc2ccccc2N=C1NC(=O)c1ccc(S(=O)(=O)N(C)C)cc1,?,/,-51,.,?,?,/,ADP-Glo interf=.
O=C1C2C3C=CC(CO)(O3)C2C(=O)N1c1ccccc1-c1ccccc1 (centres undefined),18µM,.,/,.,?,.,0.22,
COc1cc(CNCc2cccnc2)ccc1OCC(=O)NC(C)(C)C,.,.,.,.,.,.,/,
COC(=O)c1c(-c2cccs2)csc1NC(=O)COc1ccccc1,.,/,/,?,.,/,4.1,
CCN(CC)C(=O)c1[nH]cnc1C(=O)Nc1cccc(Cl)c1,.,.,.,.,.,/,/,
CC1=NN(c2nc3ccccc3[nH]2)C(=O)C1Cc1ccccc1 (centres undefined),50µM,20µM,.,22µM,.,?,/,JMJD2E inh-2=5.8µM;FDH inh=?
CCCC/C=C/[C@H](c1ccccc1)[C@H](CO)Cc1cnc2ccccc2c1,.,/,/,/,.,/,/,
Cc1cccc(NC(=O)CSc2nc3[nH]c(=O)cc(O)c3s2)c1,.,.,-53,.,.,/,/,ADP-Glo interf=.
CCN(CC)c1ccc(NC(=O)COC(=O)c2ccc3ccccc3n2)cc1,?,/,.,50µM,?,.,6.3,
Cc1ccc(CNC(=O)CSc2ncccn2)cc1,.,.[11.4 µM],?,.,.,.,22,ADP-Glo interf=.
SMILES,JMJD2A Tudor inh,L3MBTL1 block,PI5P4K alpha inh,BAZ2B inh,HP1b chromo inh,JMJD2E inh-1,G9a confirm,others
Clc1ccc(Nc2nc(-c3ccncc3)cs2)cc1,.,/,.,/,.,/,/,
COCCNC(=O)C1Nc2ccc(OC(F)(F)F)cc2C2C=CCC12 (centres undefined),.,/,.,/,.,/,/,
COCCCNC(=O)c1ccc2c(=O)n(CC3CCCO3)c(=S)[nH]c2c1 (centres undefined),20µM,.,.,?,.,.,/,ADP-Glo interf=.
CCOC(=O)C1CCCN(CC(=O)NC2CC2)C1 (centres undefined),5µM,.,/,32µM,18µM,?,45,
NS(=O)(=O)c1ccc(NC(=O)CCCCCN2C(=O)c3ccccc3C2=O)cc1,.,.,.,.,.,/,/,
CCN(CC(=O)Nc1ccc(NC(C)=O)cc1)Cc1c(O)ccc2cc(Br)ccc12,50µM,/,-71,50µM,71µM,/,0.45,ADP-Glo interf=.
CC(C)(C)C1=Nn2c(nnc2-c2ccccn2)SC1,7.9µM,.,?,20µM,?,.,1.8,
O=C(Nc1sc2c(c1C(=O)Nc1cccc(Cl)c1)CCCC2)c1cccs1,71µM,/,/,.,.,/,4.1,
O=C(COc1ccccc1)Nc1nnc(S(=O)(=O)Nc2ccccc2)s1,?,.,.,1.4µM!,.,/,?,
Cc1ccc(CNC(=O)C2CCN(c3nc4ccc(C)cc4[nH]3)CC2)cc1,.,/,/,.,.,/,/,
O=C(Cc1ccccc1)Nc1sc2c(c1C(=O)Nc1ccc(Cl)cc1)CCCC2,?,/,/,?,?,/,1.8,
O=C(Nc1ccc(O)c2c(=O)cc(-c3ccccc3Cl)oc12)c1ccc(Cl)c(Cl)c1,.,/,.,.,.,.,/,ADP-Glo interf=.
Cc1ccc(/C=N/NC(=O)CNC(=O)c2cccs2)cc1,.,/,.,.,.,/,/,
Fc1cccc(Cl)c1CNc1ccc(N2CCCC2)cc1,20µM,?,-63,13µM,25µM,11µM,5.6,ADP-Glo interf=.
CS(=O)(=O)Nc1ccc(C2=NN(C(=O)c3ccco3)C(c3ccc(F)cc3)C2)cc1 (centres undefined),.,/,-56,/,.,?,/,ADP-Glo interf=.
COc1ccc(-c2sc(Nc3ccccc3)n[n+]2-c2ccc(F)cc2)c(C)c1C,?,.,.,?,.,/,/,
CCOc1c(Cl)cc(CNc2ccc(N3CCCC3)cc2)cc1OC,14µM,.,.,20µM,45µM,8.9µM,6.3,
CC(NC(=O)C(=O)N/N=C/c1ccccc1)c1ccccc1 (centres undefined),.,.,.,.,.,.,/,
O=C1C(Cl)=C(N2CCC(C(=O)O)CC2)C(=O)c2ccccc21,.,.,?,?,.,.,/,
